Assay outcomes: PubChem BioAssay, National Center for Advancing Translational Sciences (NCATS)
Shown are actives, neighbours in structure and some others; about 4.2% of the full set was active somewhere.
VDR inh: vitamin D3 receptor (human) inhibition | AID 504847 | P11473 | hit rate 0.93% among 400,000 | VDR-SRC2-3 peptide fluorescence polarization, 2 h | Potency, µM, most hits filed as inhibitors
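The screen uses fluorescence polarization to detect compounds that interfere with recruitment of the SRC2-3 coactivator peptide to VDR; plates are read after 2 h at room temperature.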
Sfp inh: blocks B. subtilis Sfp PPTase activity. Potency, µM, actives largely listed as inhibitors. AID 1490. Biochemical Sfp PPTase activity, qHTS. hit rate 3.5% among 310,000;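 note: the enzyme is Sfp with the accession as filed and its product quenches rhodamine fluorescence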
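Fluorescence-quenching assay with 15 nM Sfp, 5 uM rhodamine-CoA and 12.5 uM BHQ-2-labelled ybbR peptide in pH 7.6 Hepes/MgCl2 buffer. Enzyme was pre-incubated with compound for 15 min at room temperature. Rate was taken from the 30-min fluorescence change (525/598 nm).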
PLK1 PBD inh: blocks phosphopeptide binding to human PLK1 polo-box domain | P53350 | Plk1 PBD binding of FITC phosphopeptide, fluorescence polarization | Potency, µM, actives largely listed as inhibitors | hit rate 2.8% among 360,000; note: series mostly up to about 57 µM; nearly all actives have a fitted effect of over 65% in size
ALOX12 inh: inhibitors of human 12S-lipoxygenase ALOX12; P18054; purified 12hLO, xylenol orange hydroperoxide absorbance; Potency, µM (top dose mostly 108 µM), actives largely listed as inhibitors; hit rate 1.1% among 580,000; AID 1671190
Target sequence (P18054 whole entry, looked up): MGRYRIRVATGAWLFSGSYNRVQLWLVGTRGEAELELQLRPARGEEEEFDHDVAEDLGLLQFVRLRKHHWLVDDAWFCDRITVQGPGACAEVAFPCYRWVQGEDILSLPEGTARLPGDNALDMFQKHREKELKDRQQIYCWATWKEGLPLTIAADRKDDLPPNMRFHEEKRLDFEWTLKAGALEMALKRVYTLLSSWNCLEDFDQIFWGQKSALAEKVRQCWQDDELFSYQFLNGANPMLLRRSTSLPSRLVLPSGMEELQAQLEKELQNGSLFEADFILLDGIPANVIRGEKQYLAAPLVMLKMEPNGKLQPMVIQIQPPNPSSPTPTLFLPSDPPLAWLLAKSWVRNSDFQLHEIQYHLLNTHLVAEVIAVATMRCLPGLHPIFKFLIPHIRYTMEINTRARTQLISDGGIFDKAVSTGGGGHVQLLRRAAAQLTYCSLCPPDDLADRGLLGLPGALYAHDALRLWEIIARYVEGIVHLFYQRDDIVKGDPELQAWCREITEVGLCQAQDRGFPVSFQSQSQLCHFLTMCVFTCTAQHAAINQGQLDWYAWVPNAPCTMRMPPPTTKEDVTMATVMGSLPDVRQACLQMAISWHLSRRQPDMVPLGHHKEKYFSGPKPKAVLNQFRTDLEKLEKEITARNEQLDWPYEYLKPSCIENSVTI
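Purified human 12hLO at 150 nM in 25 mM Hepes, 0.01% Triton X-100, pH 7.0, preincubated 15 min at room temperature with compound. Reaction started with 40 uM arachidonic acid, 30 min at room temperature. Hydroperoxide measured by Fe-xylenol orange, 573/405 nm absorbance ratio.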
Of the large screens only hits and unclear results are named; the others gave an inactive call. Calls come from the whole dose curve; as a rule, active = well fitted curve in the direction sought with a large enough effect; inconclusive = small, poorly fitted or top-dose-only effect, or another doubt; inactive = no such curve, though single readings can be large; an effect the other way counts as inactive or inconclusive.

COc1ccc(NC(=O)CSc2nc(O)cc(=O)[nH]2)c(OC)c1	VDR inh inconclusive, PLK1 PBD inh 24µM
NC(=O)c1c(NC(=O)c2noc3c2CCCC3)sc2c1CCCC2	VDR inh 50µM, ALOX12 inh inconclusive (no result: Sfp inh, PLK1 PBD inh)
O=C(O)CC(C(=O)O)N1C(=O)/C(=C/c2ccc(-c3nc4ccccc4s3)o2)SC1=S (stereo not given)	VDR inh 50µM, Sfp inh 8.9µM, ALOX12 inh 16µM
CC(=O)Nc1ccc(-c2csc(NC(=O)CCCc3cccs3)n2)cc1	none
COc1cccc(-c2nn3c(-c4ccccn4)nnc3s2)c1	none
Cc1cc(/C=C2/C(=N)N3C(=NC2=O)SN=C3S(C)(=O)=O)c(C)n1-c1ccc(F)cc1	PLK1 PBD inh inconclusive, ALOX12 inh inconclusive
CCOc1ccccc1NC(=O)NCc1ccccc1F	none
CC(=O)C1=C(O)C(=O)N(c2ccc(C(=O)O)cc2)C1c1ccc([N+](=O)[O-])cc1 (stereo not given)	none
Cc1ccc(C)c(N2N=C(C(=O)Nc3ccc(N4CCOCC4)cc3)CCC2=O)c1	none (no result: Sfp inh, ALOX12 inh)
COCc1cc(N2CCCCC2)nc(-c2ccccc2)n1	VDR inh inconclusive, PLK1 PBD inh 27µM
CC(C)c1ccc(CCNC(=S)Nc2ccc(Cl)cc2Cl)cc1	ALOX12 inh 14µM (no result: VDR inh, Sfp inh, PLK1 PBD inh)
CN1CCN(C(=O)c2cc(COc3c(F)cccc3F)on2)CC1c1ccccc1 (stereo not given)	Sfp inh 10µM
COc1cc(/C=N/NC(=O)CCn2nnc3ccccc32)ccc1O	none
CC1CCCCC1NC(=O)COC(=O)c1c2c(nc3ccccc13)/C(=C/c1ccco1)CC2 (stereo not given)	PLK1 PBD inh 11µM, ALOX12 inh inconclusive
Cc1ccc(C2C(C=Nc3c(C)n(C)n(-c4ccccc4)c3=O)=C(c3ccccc3)Oc3ccccc32)cc1 (stereo not given)	PLK1 PBD inh 21µM
Cc1ccc(Sc2oc(/C=C(/C#N)c3nc4ccccc4[nH]3)cc2Br)cc1	none (no result: VDR inh, Sfp inh, PLK1 PBD inh)
CC/C(=N\Nc1ccc([N+](=O)[O-])cc1)c1ccccc1	VDR inh inconclusive, PLK1 PBD inh 17µM (no result: ALOX12 inh)
Cc1occc1C(=O)NC1CCCN(Cc2ccc(Cl)cc2)C1 (stereo not given)	ALOX12 inh inconclusive
Cc1ccc2c(Cl)c(Cc3ccccc3)c(=S)[nH]c2n1	PLK1 PBD inh inconclusive, ALOX12 inh 32µM (no result: Sfp inh)
COc1ccc(C(=O)OCC2CC(c3ccccc3)=NO2)cc1OC (stereo not given)	VDR inh inconclusive, PLK1 PBD inh 11µM
O=C(O)C1CCN(C(=O)CSc2nnc3ccccn23)CC1	none (no result: Sfp inh)
COc1cc(CN(C(=O)COc2ccc(Cl)c(C)c2)c2ccccn2)cc(OC)c1OC	none (no result: Sfp inh, PLK1 PBD inh)
CCc1ccc(CNC(=O)c2cc3c(=O)oc4ccc(C)cc4c3s2)cc1	none (no result: Sfp inh, PLK1 PBD inh)
Cc1cccc(C(=O)N/C(=C/c2ccco2)C(=O)N2CCCCCC2)c1	Sfp inh 50.1µM, ALOX12 inh inconclusive
CCn1nnnc1NCc1ccc(N2CCCC2)cc1	VDR inh inconclusive, Sfp inh inconclusive, PLK1 PBD inh 3.8µM, ALOX12 inh inconclusive
CCCn1c2ccc(C)cc2c2n[nH]c(=S)nc21	Sfp inh 40µM, PLK1 PBD inh 27µM
CCc1c(C)sc(NC(=S)Nc2cccnc2)c1C(=O)OC	Sfp inh 20µM, PLK1 PBD inh inconclusive
O=CN1CCN(C(=O)c2ccc(-c3nc4ccccc4s3)s2)CC1	none
O=C(c1cc(S(=O)(=O)N2CCOCC2)c(Cl)cc1Cl)N1CCCC1	none (no result: Sfp inh)
CCOc1ccc(S(=O)(=O)NCc2ccccc2OC)cc1	none
N#Cc1ncn(C2OC(CO)C(O)C2O)c1N (stereo not given)	none (no result: VDR inh, Sfp inh)
C=CCn1c(SCC(=O)NCCOC)nc2scc(-c3ccco3)c2c1=O	Sfp inh 10µM, PLK1 PBD inh inconclusive, ALOX12 inh inconclusive
CCCC(=O)N1CCC1(C)C(=O)Nc1ccccn1 (stereo not given)	none (no result: VDR inh, Sfp inh)
COC(=O)[C@H](Cc1ccccc1)NC(=O)c1cc(COc2c(F)cccc2F)on1	PLK1 PBD inh 29.9µM
O=C(CCC1N=C2c3ccccc3N=C(SCC(=O)Nc3ccccc3F)N2C1=O)NCc1cccs1 (stereo not given)	none (no result: Sfp inh, PLK1 PBD inh)
Cc1cc(-c2ccc(N=Nc3c(S(=O)(=O)O)cc4cc(S(=O)(=O)O)cc(N)c4c3O)c(C)c2)ccc1N=Nc1c(S(=O)(=O)O)cc2cc(S(=O)(=O)O)cc(N)c2c1O	VDR inh inconclusive, Sfp inh 11µM (no result: PLK1 PBD inh, ALOX12 inh)
CC(C)(C)c1ccc(CC/C=N/O)cc1	ALOX12 inh 11µM (no result: VDR inh, Sfp inh, PLK1 PBD inh)
CCOc1ccc(C(c2nnnn2C(C)(C)C)N2CCN(C(=O)c3ccco3)CC2)cc1 (stereo not given)	none
CCNC(=O)[C@@H]1C[C@H](N)CN1C(=O)c1ccc(OC)c(OC)c1	none (no result: VDR inh, Sfp inh, PLK1 PBD inh)
O=c1oc2ccccc2nc1/C=C(O)/C=C\c1ccccc1	VDR inh inconclusive
COC(=O)CC1C(=O)NCCN1C(=S)Nc1ccccc1 (stereo not given)	none
COc1ccccc1N1CCN(C(=O)c2cccc(C(=O)N3CCN(c4ccccc4OC)CC3)c2)CC1	none
